Measurements: PubChem BioAssay (NCATS)
Results filed as inconclusive are left out. The source made the active and inactive calls. The call rests on the fitted dose curve; in most records, active means well fitted curve in the direction sought with a large enough effect; inconclusive means small, poorly fitted or top-dose-only effect, or another doubt; inactive means no such curve, though single readings can be large; an effect the other way counts as inactive or inconclusive.

Columns and labels:
MCC-13 = assay: qHTS assay to identify novel small-molecules to repurpose for Merkel cell carcinoma treatment (AID 1296009); details: MCC and control cell lines, CellTiter-Glo viability, 72 h; series mostly up to 46 µM; further: nearly all actives have a fitted effect of over 60% in size
Procedure, shortened: (§1)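 CellTiter-Glo luminescence after 72 hr compound exposure at 37 degree celsius gave cell viability. Libraries NPC and MIPE were run as 8- and 11-point dose responses; RLUs normalized to DMSO (negative) and no-cell (cytotoxicity) controls.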

MKL-1 = assay: as above; details: MCC and control cell lines, CellTiter-Glo viability, 72 h; series mostly up to 46 µM
Procedure, shortened: as §1

UISO = assay: as above; details: MCC and control cell lines, CellTiter-Glo viability, 72 h; series mostly up to 46 µM
Procedure, shortened: as §1

WaGa = assay: as above; details: MCC and control cell lines, CellTiter-Glo viability, 72 h; series mostly up to 46 µM
Procedure, shortened: as §1

C33A = assay: Primary qHTS to identify gynecologic anti-cancer compounds using libraries of approved drugs and bioactive compounds (AID 1345084); details: Gynecologic cancer cell panel viability, ATPlite luminescence, 48 h; series mostly up to 57.5 µM; further: nearly all actives have a fitted effect of over 55% in size
Procedure, shortened: (§2)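 Luminescence from the ATPlite ATP-monitoring reagent indicates viable cell number; lower signal means cytotoxicity. Cells received compound 16 h after seeding and were exposed for 48 h across five concentrations.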

CAOV3 = assay: as above; details: Gynecologic cancer cell panel viability, ATPlite luminescence, 48 h; series mostly up to 57.5 µM
Procedure, shortened: as §2

CASKI = assay: as above; details: Gynecologic cancer cell panel viability, ATPlite luminescence, 48 h; series mostly up to 57.5 µM
Procedure, shortened: as §2

Es-2 = assay: as above; details: Gynecologic cancer cell panel viability, ATPlite luminescence, 48 h; series mostly up to 57.5 µM
Procedure, shortened: as §2

HeLa = assay: as above; details: Gynecologic cancer cell panel viability, ATPlite luminescence, 48 h; series mostly up to 57.5 µM
Procedure, shortened: as §2

Hek293T = assay: as above; details: Gynecologic cancer cell panel viability, ATPlite luminescence, 48 h, control line for the selectivity index; series mostly up to 57.5 µM
Procedure, shortened: as §2

JEG-3 = assay: as above; details: Gynecologic cancer cell panel viability, ATPlite luminescence, 48 h; series mostly up to 57.5 µM
Procedure, shortened: as §2

OV90 = assay: as above; details: Gynecologic cancer cell panel viability, ATPlite luminescence, 48 h; series mostly up to 57.5 µM
Procedure, shortened: as §2

PA-1 = assay: as above; details: Gynecologic cancer cell panel viability, ATPlite luminescence, 48 h; series mostly up to 57.5 µM
Procedure, shortened: as §2

SKOV3 = assay: as above; details: Gynecologic cancer cell panel viability, ATPlite luminescence, 48 h; series mostly up to 57.5 µM
Procedure, shortened: as §2

Tov-21-G = assay: as above; details: Gynecologic cancer cell panel viability, ATPlite luminescence, 48 h; series mostly up to 57.5 µM
Procedure, shortened: as §2

Tov112D = assay: as above; details: Gynecologic cancer cell panel viability, ATPlite luminescence, 48 h; series mostly up to 57.5 µM
Procedure, shortened: as §2

[1] = Drug repurposing screens with cells derived from glioblastoma tumor samples (AID 1345199); details: GBM patient neurospheres viability, ATP luminescence, 48 h; further: nearly all actives have a fitted effect of over 40% in size
Procedure, shortened: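 Primary testing used CD133+ neurospheres from four GBM patients, seven concentrations, 48 h exposure and ATP-based viability; confirmation added three slower-growing patient lines.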

MKL-2 = assay: qHTS assay to identify novel small-molecules to repurpose for Merkel cell carcinoma treatment (AID 1296009); details: MCC and control cell lines, CellTiter-Glo viability, 72 h; series mostly up to 46 µM; further: nearly all actives have a fitted effect of over 60% in size
Procedure, shortened: as §1

NIH3T3 = assay: as above; details: MCC and control cell lines, CellTiter-Glo viability, 72 h; at 44.8 µM (top of the series) unless noted
Procedure, shortened: as §1

[2] = at 45.9 µM (top of the series), tumour line B
[3] = at 45.9 µM (top of the series), tumour line D
[4] = at 46 µM (top of the series), tumour line A
[5] = at 46.1 µM (top of the series), tumour line C
On the % scale 0 is the no-effect control and ±100 the full control effect.

CC1CC(OC(=O)c2ccccc2O)CC(C)(C)C1 (centres undefined)
inactive: outcome (MCC-13) | outcome (MKL-1) | outcome (UISO) | outcome (WaGa) | outcome (C33A) | outcome (CAOV3) | outcome (CASKI) | outcome (Es-2) | outcome (HeLa) | outcome (Hek293T) | outcome (JEG-3) | Potency (OV90) | outcome (PA-1) | outcome (SKOV3) | outcome (Tov-21-G) | outcome (Tov112D) | activity, negative = cell killing [1, 2] -18.3% | activity, negative = cell killing [1, 3] -10.1% | activity, negative = cell killing [1, 4] -28.9% | activity, negative = cell killing [1, 5] 1.33%

CC(=O)Oc1cccc(O)c1
inactive: outcome (MCC-13) | outcome (MKL-1) | outcome (MKL-2) | outcome (NIH3T3) | outcome (UISO) | outcome (WaGa) | outcome (C33A) | outcome (CAOV3) | outcome (CASKI) | outcome (Es-2) | outcome (HeLa) | outcome (Hek293T) | outcome (JEG-3) | outcome (PA-1) | outcome (SKOV3) | outcome (Tov-21-G) | outcome (Tov112D) | activity, negative = cell killing [1, 2] -1.54% | activity, negative = cell killing [1, 3] -17.1% | activity, negative = cell killing [1, 4] -23.9% | activity, negative = cell killing [1, 5] -11%

O=C(O)/C=C/c1ccc(Cn2ccnc2)cc1
inactive: outcome (MCC-13) | outcome (MKL-1) | outcome (MKL-2) | outcome (NIH3T3) | outcome (UISO) | outcome (WaGa) | outcome (C33A) | outcome (CAOV3) | outcome (CASKI) | outcome (Es-2) | outcome (HeLa) | outcome (Hek293T) | outcome (JEG-3) | outcome (PA-1) | outcome (SKOV3) | outcome (Tov-21-G) | outcome (Tov112D) | activity, negative = cell killing ([1]; at 20 µM (top of the series), tumour line C) 0.197% | activity, negative = cell killing ([1]; at 21.2 µM (top of the series), tumour line B) -8.95% | activity, negative = cell killing ([1]; at 21.2 µM (top of the series), tumour line D) -11.8% | activity, negative = cell killing ([1]; at 21.3 µM (top of the series), tumour line A) -28.4%

CCCCCC(C)N (centres undefined)
inactive: outcome (MCC-13) | outcome (MKL-1) | outcome (MKL-2) | outcome (UISO) | outcome (WaGa) | outcome (C33A) | outcome (CAOV3) | outcome (CASKI) | outcome (Es-2) | outcome (HeLa) | outcome (Hek293T) | outcome (JEG-3) | Potency (OV90) | outcome (PA-1) | outcome (SKOV3) | outcome (Tov-21-G) | outcome (Tov112D) | activity, negative = cell killing [1, 2] -17% | activity, negative = cell killing [1, 3] -7.45% | activity, negative = cell killing [1, 4] -32% | activity, negative = cell killing [1, 5] -13.3%

COc1ccc(C(=O)N2CCN(CC(=O)N3CCOCC3)CC2)cc1
inactive: outcome (MCC-13) | outcome (MKL-1) | outcome (MKL-2) | outcome (NIH3T3) | outcome (UISO) | outcome (WaGa) | outcome (C33A) | outcome (CAOV3) | outcome (CASKI) | outcome (Es-2) | outcome (HeLa) | outcome (Hek293T) | outcome (JEG-3) | Potency (OV90) | outcome (PA-1) | outcome (SKOV3) | outcome (Tov-21-G) | outcome (Tov112D) | activity, negative = cell killing [1, 2] -0.665% | activity, negative = cell killing [1, 3] -14.5% | activity, negative = cell killing [1, 4] -23.3% | activity, negative = cell killing [1, 5] -11.4%

CCOc1cc(NC(C)=O)ccc1C(=O)OC
inactive: outcome (MCC-13) | outcome (MKL-1) | outcome (MKL-2) | outcome (UISO) | outcome (WaGa) | outcome (C33A) | outcome (CAOV3) | outcome (CASKI) | outcome (Es-2) | outcome (HeLa) | outcome (Hek293T) | outcome (JEG-3) | Potency (OV90) | outcome (PA-1) | outcome (SKOV3) | outcome (Tov-21-G) | outcome (Tov112D) | activity, negative = cell killing [1, 2] -7.75% | activity, negative = cell killing [1, 3] -29.2% | activity, negative = cell killing [1, 4] -29.3% | activity, negative = cell killing [1, 5] 2.82%

CCN(CC)C(=O)c1cccc(C)c1
inactive: outcome (MCC-13) | outcome (MKL-1) | outcome (MKL-2) | outcome (NIH3T3) | outcome (UISO) | outcome (WaGa) | outcome (C33A) | outcome (CAOV3) | outcome (CASKI) | outcome (Es-2) | outcome (HeLa) | outcome (Hek293T) | outcome (JEG-3) | Potency (OV90) | outcome (PA-1) | outcome (SKOV3) | outcome (Tov-21-G) | outcome (Tov112D) | activity, negative = cell killing [1, 2] -13.5% | activity, negative = cell killing [1, 3] -4.13% | activity, negative = cell killing [1, 4] -18.8% | activity, negative = cell killing [1, 5] -13.4%

NNC(=O)CP(=O)(c1ccccc1)c1ccccc1
inactive: outcome (MCC-13) | outcome (MKL-1) | outcome (MKL-2) | outcome (UISO) | outcome (WaGa) | outcome (C33A) | outcome (CAOV3) | outcome (CASKI) | outcome (Es-2) | outcome (HeLa) | outcome (Hek293T) | outcome (JEG-3) | Potency (OV90) | outcome (PA-1) | outcome (SKOV3) | outcome (Tov-21-G) | outcome (Tov112D) | activity, negative = cell killing [1, 2] -1.23% | activity, negative = cell killing [1, 3] -15% | activity, negative = cell killing [1, 4] -19.4% | activity, negative = cell killing [1, 5] -12.7%

OCc1ccc(Cl)cc1Cl
inactive: outcome (MCC-13) | outcome (MKL-1) | outcome (MKL-2) | outcome (NIH3T3) | outcome (UISO) | outcome (WaGa) | outcome (C33A) | outcome (CASKI) | outcome (Es-2) | outcome (HeLa) | outcome (Hek293T) | outcome (JEG-3) | Potency (OV90) | outcome (PA-1) | outcome (Tov-21-G) | outcome (Tov112D) | activity, negative = cell killing [1, 2] -6.96% | activity, negative = cell killing [1, 3] -3.9% | activity, negative = cell killing [1, 4] -3.28% | activity, negative = cell killing [1, 5] 6.97%

CC[N+](CC)(CC(=O)Nc1c(C)cccc1C)Cc1ccccc1
inactive: outcome (MCC-13) | outcome (MKL-1) | outcome (MKL-2) | outcome (UISO) | outcome (WaGa) | outcome (C33A) | outcome (CAOV3) | outcome (CASKI) | outcome (Es-2) | outcome (HeLa) | outcome (Hek293T) | outcome (JEG-3) | Potency (OV90) | outcome (PA-1) | outcome (SKOV3) | outcome (Tov-21-G) | outcome (Tov112D) | activity, negative = cell killing [1, 2] -20.4% | activity, negative = cell killing [1, 3] -18.5% | activity, negative = cell killing [1, 5] -28%
